Compound activity (PubChem)
Compounds with a hit are over-represented: about 4.6% of the library has one in this group of screens.
NLRP3 yeast inh – NALP3 inhibition in yeast; Yeast reconstituted NLRP3/ASC/caspase-1, beta-gal luminescence, 24 h; inhibition, % at 10 µM; 330,000 tested, 0.39% active; AID 2825;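 active means inhibition of 50% or more; inactive means inhibition below 50%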;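 further: plate controls were induced DMSO wells for no effect and uninduced yeast grown without galactose for full effect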
TIM10 inh – growth inhibitors of TIM10 yeast strain; S. cerevisiae TIM10 strain growth, BacTiter-Glo luminescence, 24 h; inhibition, % at 10 µM; 330,000 tested, 1.4% active; AID 463195;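 active means inhibition of 40% or more at the single tested concentration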;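 further: wild-type TIM10 isogenic control strain grown at permissive 25 °C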
tim23-1 inh – inhibits growth of tim23-1 mutant yeast. S. cerevisiae tim23-1 growth, BacTiter-Glo luminescence, 24 h. AID 463212. inhibition, % at 20 µM. 330,000 tested, 1.3% active;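 active means growth inhibition of the mutant yeast at or above 50%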;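 further: temperature-sensitive mutant grown at 25 °C; plate controls were DMSO-treated mutant yeast for no effect and medium wells lacking yeast for full effect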
tim10-1 inh – tim10-1 yeast growth inhibition; S. cerevisiae tim10-1 ts strain growth, BacTiter-Glo, 24 h; inhibition, % at 20 µM; 330,000 tested, 2.2% active; AID 463190;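 active means inhibition of at least 40%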;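 further: mutant grown at 25 °C; 0% = DMSO wells with yeast and 100% = wells holding no yeast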
PfHsp90 yeast 2 – reduces growth (ATP signal) of yeast expressing P. falciparum Hsp90. S. cerevisiae expressing PfHsp90, BacTiter-Glo ATP, 48 h; yeast lacking PDR1 and PDR3 efflux regulators. inhibition, % at 9.4 µM. 310,000 tested, 0.32% active;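 active means every replicate shows inhibition above about 80%, whatever the replicate mean, limit read from the data; inconclusive means mean inhibition reaches the set limit but some replicate falls short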;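 further: 0% = DMSO neutral controls and 100% = 20 µM radicicol positive controls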
SKKanGAS inh – inhibitors of SKKanGAS S. pyogenes growth in kanamycin (SK-promoter or general growth effect); inhibition, % at 7.5 µM; 300,000 tested, 1.3% active; AID 1662; BacTiter-Glo, 6 h;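 active means mean replicate score, as percent of positive control median, at least 50; inconclusive means mean below 50 but one replicate at or above 50; inactive means mean and every replicate below 50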;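 further: strain carries kanamycin resistance gene driven by streptokinase promoter and grows in 40 µg/ml kanamycin; loss of luminescence reflects streptokinase promoter inhibition or plain growth inhibition; 0% = median of DMSO wells and 100% = positive control at its reference dose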
The depositor's hits bear a star; ? = inconclusive; . = no result given.

SMILES | NLRP3 yeast inh | TIM10 inh | tim23-1 inh | tim10-1 inh | PfHsp90 yeast 2 | SKKanGAS inh
COc1ccccc1C(=O)Nc1cc(C)on1 | 24.5 | -3.4 | 10.4 | 2.4 | -0.1 | -2.7
CCOc1ccc(C(C)=O)cc1COc1cccnc1[N+](=O)[O-] | 16.8 | -15.3 | -3.7 | -6.2 | 24.8 | -3.8
CC(C)c1c(C(=O)N/N=C/c2cccc(OCc3ccc(F)cc3)c2)nnn1-c1nonc1N | 13.8 | 7.2 | 21.4 | 35.6 | 13.3 | 87.5*
C#CCN1C(=O)S/C(=C/C=C/c2ccc(N(C)C)cc2)C1=O | . | . | . | . | -20.2 | .
O=C(N/N=C(\c1ccccc1)c1cccnc1)c1cccc(F)c1 | 44.5 | 14.3 | 36.6 | 26.7 | . | 95.4*
CC(C)c1nc(N2CCCC2)c(C#N)c2c1CCCC2 | 18.6 | -14.1 | 0.8 | -8.3 | 2.9 | 93.1*
O=C(Nc1cc(-c2ccccc2)[nH]n1)c1ccc(Cl)cc1 | 2.5 | 7.8 | 34.0 | -31.2 | 4.3 | 75.0*
Cc1cc2c(=O)n(Cc3ccco3)c(SCC(=O)c3ccc(Cl)s3)nc2s1 | 3.5 | 3.2 | -3.0 | 9.0 | . | -6.6
O=C(C=P(c1ccccc1)(c1ccccc1)c1ccccc1)c1ccccc1-c1ccccc1C(=O)C=P(c1ccccc1)(c1ccccc1)c1ccccc1 | . | . | . | . | 145.4* | .
CCN=C1SC(CC(=O)Nc2sc3c(c2C#N)CCCC3)C(=O)N1CC (configuration not stated) | 12.0 | 11.0 | 1.1 | 9.4 | 30.3 | 13.9
CCCCCCCCNS(=O)(=O)CCNCc1ccccc1OC | . | . | . | . | 9.5 | .
CCOC(=O)c1c(-c2ccc(C)cc2)csc1NC(=O)c1cc2ccccc2oc1=O | 13.1 | 7.7 | 5.8 | -16.5 | -6.5 | 0.0
CCCCC(=O)NC(=S)NNC(=O)CCc1ccccc1 | 11.7 | 26.5 | -2.4 | 5.9 | -1.4 | 75.5*
O=C1c2ccsc2SCCN1Cc1cccc(Cl)c1 | 39.3 | -31.3 | 20.6 | 14.5 | 33.1 | -4.7
Clc1ccc(/C=N/NC(=Nc2ccccc2)c2ccccn2)c(Cl)c1 | 20.2 | 15.7 | 32.6 | 36.2 | 23.0 | 51.8*
COc1ccc2[nH]c(C)c(CCNC(=S)Nc3cc(C)ccc3C)c2c1 | 10.7 | -7.7 | -8.3 | 3.2 | 16.6 | -0.5
COc1ccc(Br)cc1/C=N/NC(=O)c1cc(Br)ccc1O | 10.9 | -10.6 | -12.3 | -24.0 | . | 9.3
Cc1cc(C)c(C)c(OCCCCN2CCCCC2)c1 | 28.5 | -14.4 | 5.8 | 3.0 | -2.9 | -0.3
CC(C)N(C(=O)[C@H]1CC(CC(=O)NCCC2=CCCCC2)C(=O)N2CCc3c([nH]c4ccccc34)[C@]12C)C(C)C (some centres not stated) | -3.5 | 12.6 | 20.0 | 16.1 | -10.4 | .
Cc1n[nH]c(C)c1CCCCOc1ccccc1F | 0.7 | 12.7 | 12.2 | 15.8 | 6.0 | 68.0*
COC(=O)[C@@]1(Cc2ccc(F)cc2)[C@H]2c3cc(C(=O)N4CCCC4)n(CCCNc4ncc(C(F)(F)F)cc4Cl)c3C[C@H]2CN1C(=O)c1ccccc1 | 28.9 | 5.7 | 27.0 | 6.9 | -22.4 | 26.6
COCCOC(=O)c1c(NC(=O)COC(=O)c2ccc(C)o2)sc(C(N)=O)c1C | 21.6 | 4.0 | 12.5 | 6.6 | . | .
COc1ccc(S(=O)(=O)NC2CC3CCC2C3)cc1Br (configuration not stated) | 20.6 | -154.9 | 13.9 | -82.6 | 113.7* | 17.1
Cc1cc(F)ccc1S(=O)(=O)Nc1ccccc1C(=O)Nc1ccccc1-c1nc2ccccc2[nH]1 | 6.3 | 18.6 | 24.5 | 11.8 | 8.8 | 58.0*
COc1ccc(S(=O)(=O)NC2CC3CCC2C3)cc1Cl (configuration not stated) | 10.9 | -44.2 | -10.7 | -56.5 | 140.8* | 0.1
SMILES | NLRP3 yeast inh | TIM10 inh | tim23-1 inh | tim10-1 inh | PfHsp90 yeast 2 | SKKanGAS inh
Oc1c(N=NC(=S)Nc2ccccc2F)c2ccccc2n1Cc1ccc(Cl)cc1 | 5.7 | 2.1 | 15.6 | 19.0 | -25.2 | 57.7*
N#C/C(=C\c1ccccc1)C(=O)OCC(=O)N1CCCC1 | 20.2 | -4.6 | 10.2 | 5.8 | 32.4 | -2.3
O=C1CC(N2CCN(c3nc4ccccc4s3)CC2)C(=O)N1Cc1cccs1 (configuration not stated) | 16.5 | 28.2 | 26.0 | 8.9 | 104.6* | 13.9
Cc1cc(C)c2c(CC(=O)NNC(=O)c3ccccc3)coc2c1 | 1.2 | 9.2 | 10.6 | 5.2 | -3.9 | 1.1
O=C(Nc1ccc(-c2csc(Nc3cccc(C(F)(F)F)c3)n2)cc1)c1ccccc1 | 22.3 | 12.2 | 7.7 | 2.9 | -3.2 | 84.5*
Cc1cccc(NCC(=O)N/N=C\c2cccc(Oc3ccccc3)c2)c1 | 24.5 | 37.4 | 8.3 | 14.7 | -4.9 | 58.5*
CCOC(=O)C1=C(C)N(C)C(=S)N(C)C1c1ccc(OC)cc1 (configuration not stated) | -3.6 | 12.6 | 23.1 | 31.9 | . | -0.5
Cc1ccccc1/C=C/C1=NCCN1 | 9.1 | 1.0 | -3.6 | -11.5 | -11.3 | .
Cc1cc(Br)cc(/C=N/NC(=O)c2ccc3c(c2)OCO3)c1O | 21.7 | 8.0 | 22.0 | -24.7 | 2.2 | 84.0*
COc1cc(OC)cc(N2C(=O)CC(N3CCC(C(=O)N4CCCCC4)CC3)C2=O)c1 (configuration not stated) | 17.5 | 13.9 | 20.5 | 25.8 | 82.2* | -8.5
CCn1ncc(/C=N/NC(=O)c2cc(Cl)ccc2OC)c1C | -9.6 | -3.2 | 6.5 | 14.5 | -10.8 | -1.2
O=C(CSc1nc2ncc(Br)cc2[nH]1)Nc1ccccc1-c1ccccc1 | 17.1 | 10.7 | 0.0 | 26.6 | 9.1 | 3.2
Cc1ccc2cccnc2c1N | -1.3 | -0.7 | 3.4 | -1.4 | -11.7 | -3.5
Cc1ccc(C)c(/C=C/C(=O)c2ccccc(=O)c2O)c1 | . | . | . | . | 103.2* | 98.5*
NNC(=O)c1cccc(COc2ccc(Br)cc2)c1 | 29.8 | 26.2 | 45.8 | 39.0 | -21.1 | -6.7
O=C(/C=C/c1ccc([N+](=O)[O-])cc1)c1ccccc(=O)c1O | . | . | . | . | 123.0* | .
CCN(CC(=O)NC(=O)NCc1ccco1)Cc1ccccc1 | 30.4 | 3.4 | -1.1 | 9.5 | 38.4 | -6.3
CC(NNC(=S)N1CCN(c2ccccn2)CC1)c1nccc2ccccc12 (configuration not stated) | . | . | . | . | 121.4* | .
CCSc1nnc(NC(=O)c2ccc3ccccc3n2)s1 | 9.7 | 26.4 | 11.4 | 22.8 | -32.9 | 82.2*
Cc1ncc(CO)c(/C=N/NC(=O)c2cc(Br)ccc2O)c1O | 10.3 | -54.0 | 6.1 | -22.9 | -28.1 | 92.4*
O=C(NC(Cc1c[nH]c2ccccc12)C(=O)N/N=C/c1cccc2ccccc12)c1cccs1 (configuration not stated) | 10.6 | 15.0 | 22.9 | 9.7 | -24.6 | 60.3*
